# The entries come from a sample that favours hits as a whole.
# Tgondii IFNg: T. gondii growth inhibition under IFN-gamma; Toxoplasma gondii growth in IFN-gamma-treated host cells; hits give low values; activity change, negative = inhibition, % (concentration not given with the values); 3.8% of 69,000 active; in the data active = activity change below about -70%, passing the limit was not always enough;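 also: host cells are HeLa cells infected with Toxoplasma gondii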
# Starred values were filed as active, the others as inactive; i = inactive; ! = a repeat was not active.
SMILES,Tgondii IFNg
C[C@@H]1CN([C@@H](C)CO)C(=O)Cc2cc(NC(=O)C3CCCCC3)ccc2O[C@H]1CN(C)Cc1ccc(Cl)c(Cl)c1,-33
O=C(C[C@@H]1CC[C@@H]2[C@H](COC[C@@H](O)CN2C(=O)c2ccccc2F)O1)NCc1ccc(Cl)c(Cl)c1,-21
Cc1c(CNC(=O)Nc2ccccc2)sc2ccccc12,-79*
CC(=O)OC1C(=O)C2(C)C(O)CC3OCC3(OC(C)=O)C2C(OC(=O)c2ccccc2)C2(O)CC(OC(=O)C(O)C(NC(=O)c3ccccc3)c3ccccc3)C(C)=C1C2(C)C (stereo unspecified),-88*
CCN(CC)Cc1cnc2n1CCN(CC1CCOC1)CC2 (stereo unspecified),-1
CO[C@H]1CN(C)C(=O)c2cc(NC(=O)c3ccc(Oc4ccccc4)cc3)ccc2OC[C@H](C)NC[C@@H]1C,-92*
C[C@@]1(O)CCN(C(=O)Cn2ccccc2=O)C[C@@H]1Cc1ccccc1,-8
Cc1cccc(CN(C(=O)c2csc(C)n2)C(C)C)c1,-2
COc1ccccc1N1CCN(C(=O)Nc2ccc(F)cc2)CC1,-22
CCCN1C(=O)CCc2cc(NC(=O)C(CC)c3ccccc3)ccc21 (stereo unspecified),-82*
CCOc1ccc(CC(=O)NCCc2sc(-c3cccc(F)c3)nc2C)cc1,-44
Cc1nn(C)c(C)c1-c1ccnc(NCCN2CCN(C(C)C)CC2)n1,-2
COc1ccccc1C(=O)Nc1ccc(-c2nc(Cn3cccn3)c(C)o2)cc1,-25
Cc1cc2nc(C)c(CCC(=O)Nc3ncc(-c4ccccc4)n3C)c(C)n2n1,14
Cc1cnc(C(=O)N2Cc3nc4cc(-c5ccc(F)cc5)[nH]n4c(=O)c3C2)cn1,74
O=C(NC1Cc2ccccc2C1)[C@H]1[C@H](CO)[C@H]2Cn3c(cccc3=O)[C@H]2N1C(=O)c1cnccn1,3
COc1cccc(-c2ccc(C3[C@@H]4CN(C(=O)Nc5ccccc5F)C[C@H]3N4)cc2)c1 (stereo partly specified),-74*!
COC(=O)CSC(=O)N/C=C/c1ccsc1,-22
COc1ccc(CN2CCc3nc(N4CCOCC4)nc(NC4CC4)c3C2)cc1,0
C[C@H]1CN([C@@H](C)CO)S(=O)(=O)c2ccc(Br)cc2O[C@H]1CN(C)C(=O)Nc1ccccc1F,97
CC(=O)N1CCC(N2CCN(c3ccncc3F)CC2)CC1,0
NC(=O)c1ccc(-c2nc(-c3ccc4c(c3)OCO4)c(-c3ccccn3)[nH]2)cc1,-62
c1csc(-c2cncc(-c3nnc(-c4cccc5ccccc45)o3)c2)c1,-102*
CN1CCCC2(CCN(C(=O)c3ccc(-c4ccccc4)[nH]3)C2)C1=O (stereo unspecified),154
Cc1cnn(Cc2nc(-c3ccc(NC(=O)c4c(F)cccc4Cl)cc3)oc2C)c1,-54
SMILES,Tgondii IFNg
COc1cc(OC)cc(C(=O)NCCc2csc(-c3cccc(F)c3)n2)c1,30
CCCc1cnc(N2CCN(C(=O)c3c(-c4ccccc4)noc3C)CC2)nc1,-82*
O=C(c1ccco1)N1CCc2c([nH]c3ccccc23)C1c1cccnc1 (stereo unspecified),-44
CCS(=O)(=O)N1Cc2nccn2CC(COc2cccnc2)C1 (stereo unspecified),10
O=C(NCc1ccco1)C(Sc1ccccc1)c1ccccc1 (stereo unspecified),-3
O=C1C2C3C=CC(O3)C2C(=O)N1OCc1c(F)cccc1Cl (stereo unspecified),42
O=C(c1cccc(F)c1)N1CC(=O)N2[C@@H](CO)[C@H](c3ccc(/C=C/c4ccccc4)cc3)[C@@H]2C1,-44
CC(C)CCC(=O)N1C[C@@H]2c3nc(N4CCOCC4)ncc3CS(=O)(=O)[C@H]2C1,-35
Cc1ccc(-n2c(-c3cccc(F)c3)nn(CC(=O)N3CCCC3)c2=O)nc1,-7
Cn1c2c(c3cc(-c4cccc5c4CCNC5)ccc31)CCCC2=O,-81*
C=CC(=O)Nc1cccc(Nc2nc(Nc3ccc(OCCOC)cc3)ncc2F)c1,-45
FC(F)(F)C1CN(c2nc(-c3ccccc3)no2)CCO1 (stereo unspecified),21
CCC1Oc2ccc(C(=O)n3nc(C)cc3C)cc2N(CC(=O)c2ccc(C)cc2)C1=O (stereo unspecified),9
O=C(c1cccnc1)N1CCc2c([nH]c3ccccc23)C1c1ccc(Cl)cc1 (stereo unspecified),-114*
Cc1cccc(Nc2nc(C(=O)NC3CCCC3)nc3ccccc23)c1,-65
CCc1nc([C@H]2CN(C)C[C@@H]2C(=O)NCCCn2ccnc2)c(C)[nH]1,8
COc1cccc(CNC(=O)c2cc3c(s2)CCN3C(=O)c2ccccc2)c1,-100*
Cc1c(C(=O)N2CCc3ccccc3C2)oc2ccc3c(c12)C(=O)CC1(CCCCC1)O3,-22
Cc1cc(CNC(=O)c2cc(C)n(C)n2)c(C(F)(F)F)o1,24
COc1ccccc1-c1ccc(CNC(C)c2nc3ccccc3n2C(C)C)cc1 (stereo unspecified),-31
O=C(NCCc1csc(-c2ccc(F)cc2)n1)c1cccc(C(F)(F)F)c1,-34
Cc1cccc(C(=O)N2CCC3(CCC(COCC4CC4)N3C)CC2)c1 (stereo unspecified),-6
FC(F)(F)c1ccc(C2=NCCO2)cc1,25
CCc1ccc(NC(=O)CN2CCC3(CC2)N=C(c2ccc(C)c(C)c2)C(=O)N3)cc1,80
Cc1ccc(NC(=O)c2snc3c(=O)[nH]cnc23)cc1,-111*
SMILES,Tgondii IFNg
CCCC(=O)Nc1ccc2c(c1)OC[C@@H](C)N(S(=O)(=O)c1cn(C)cn1)C[C@H](C)[C@H](OC)CN(C)C2=O,114
O=C(c1ccoc1)N1C[C@@H]2OCCN(CCN3CCCC3)[C@H]2C1,-35
CC(C)(C)C1CCC(CC2C(=O)C(=O)c3ccccc3C2=O)CC1 (stereo unspecified),-86*
COCc1ncn2c1CN(C(=O)Nc1ccccc1)CC2,i
CCS(=O)(=O)N1CCN(c2nnc(-c3cccs3)c(-c3cccs3)n2)CC1,174
Cc1cc(C)cc(S(=O)(=O)N2CCc3nc(-c4ccccc4)sc3C2)c1,-17
CC(=O)c1ccc2c(c1)[C@@H]1C=CC[C@@H]1[C@H](c1cc3c(cc1Br)OCO3)N2,-75*
CCC(NC(=O)c1nc2ccccc2c(=O)[nH]1)c1nc(C)c(C)s1 (stereo unspecified),9
CN(C)c1ncnc2c1CCN(C(=O)c1ccc3[nH]ccc3c1)CC2,5
COc1ncnc2c1CCN(Cc1csc(C)n1)CC2,14
CC1C(c2ccc(F)cc2)=NOC1C(=O)NCCc1nc(-c2ccccc2)no1 (stereo unspecified),-21
CC1CCCCN1CCCNC(=O)c1nc(-c2ccc(Cl)cc2)n2c1CCCCC2 (stereo unspecified),-37
CC(=O)NCc1cnc(C2CCCN2CC(=O)Nc2nccs2)cc1C(F)(F)F (stereo unspecified),-12
Cc1ncsc1C(=O)NC(Cc1cc(=O)[nH]c(-c2ccccn2)n1)c1ccc(F)cc1 (stereo unspecified),-15
CC(c1cccc(-c2ccc3[nH]c(=O)[nH]c(=O)c3c2)c1)N1CCCC1 (stereo unspecified),-71*
CCC(=O)N1CCc2c(nc3cc(C4CCCCN4Cc4cccs4)[nH]n3c2=O)C1 (stereo unspecified),-34
COc1ccc(Cl)cc1C(=O)NCCc1ccc(C(=O)O)cc1,14
O=C(Cn1ncc2c(N3CCCCCC3)ncnc21)NCc1ccccc1Cl,37
CNCCC=C1c2ccccc2C=Cc2ccccc21,16
CC(=O)N1CCC2(CC1)CC(=O)c1ccc(O)c(O)c1O2,-17

# Screening data from PubChem.
